# Data as given in PubChem BioAssay (NCATS).
# Inconclusive results are not listed. A call without a number means that no potency is given here. Unmarked numbers belong to inactive results. The source made the active and inactive calls. The call rests on the fitted dose curve; in most records, active means well fitted inhibition curve with a large enough effect; inconclusive means small, poorly fitted or top-dose-only effect; inactive means flat fitted curve, though single readings scatter.
# Tests used:
# [1] = system: PC15; test: qHTS profiling for inhibitors of Plasmodium falciparum proliferation (AID 504749); further: potency means the concentration at half of the fitted maximal effect; conditions: P. falciparum in erythrocytes, SYBR Green DNA, 72 h; series mostly up to 28.7 µM
# Summary of the method: (§1)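 Three-day growth assay of blood-stage parasites in erythrocytes (0.3% parasitemia, 2.5% hematocrit) at 37 C, 5% CO2, quantified by SYBR Green DNA staining after overnight detergent lysis.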
# [2] = system: PC49; test: as above; conditions: P. falciparum in erythrocytes, SYBR Green DNA, 72 h; series mostly up to 28.7 µM
# Summary of the method: as §1
# [3] = system: SC27B; test: as above; conditions: P. falciparum in erythrocytes, SYBR Green DNA, 72 h; series mostly up to 28.7 µM
# Summary of the method: as §1
# [4] = system: TAB109; test: as above; conditions: P. falciparum in erythrocytes, SYBR Green DNA, 72 h; series mostly up to 28.7 µM
# Summary of the method: as §1
# [5] = system: TAB113; test: as above; conditions: P. falciparum in erythrocytes, SYBR Green DNA, 72 h; series mostly up to 28.7 µM
# Summary of the method: as §1
# [6] = system: TAB165; test: as above; conditions: P. falciparum in erythrocytes, SYBR Green DNA, 72 h; series mostly up to 28.7 µM
# Summary of the method: as §1
# [7] = system: W2; test: as above; conditions: P. falciparum in erythrocytes, SYBR Green DNA, 72 h; series mostly up to 28.7 µM
# Summary of the method: as §1
# [8] = system: CRL-7250; test: Cytotoxic Profiling of Annotated Libraries Using Quantitative High-Throughput Screening (AID 1296008); conditions: Five cell lines viability, CellTiter-Glo ATP luminescence, 48-72 h; max response: active compounds read low
# Summary of the method: (§2)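 Cytotoxicity was measured as CellTiter-Glo ATP luminescence, read after 10 min at room temperature. Compound treatment of the cells lasted 48 or 72 hr at 37 degrees Celsius in a qHTS format.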
# [9] = system: HEK293; test: as above; conditions: Five cell lines viability, CellTiter-Glo ATP luminescence, 48-72 h; max response: active compounds read low
# Summary of the method: as §2
# [10] = system: HaCat; test: as above; conditions: Five cell lines viability, CellTiter-Glo ATP luminescence, 48-72 h; max response: active compounds read low
# Summary of the method: as §2
# [11] = system: KB-3-1; test: as above; conditions: Five cell lines viability, CellTiter-Glo ATP luminescence, 48-72 h; max response: active compounds read low
# Summary of the method: as §2
# [12] = system: NIH3T3; test: as above; conditions: Five cell lines viability, CellTiter-Glo ATP luminescence, 48-72 h; max response: active compounds read low
# Summary of the method: as §2
# [13] = system: MCC-13; test: qHTS assay to identify novel small-molecules to repurpose for Merkel cell carcinoma treatment (AID 1296009); conditions: MCC and control cell lines, CellTiter-Glo viability, 72 h; series mostly up to 46 µM; further: potency means the concentration at half of the fitted maximal effect
# Summary of the method: (§3)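 After compound transfer in DMSO, plates were kept 72 hr at 37 degree celsius. Luminescent ATP signal from CellTiter-Glo served as viability measure, normalized against DMSO and no-cell controls.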
# [14] = system: MCC-26; test: as above; conditions: MCC and control cell lines, CellTiter-Glo viability, 72 h; series mostly up to 46 µM
# Summary of the method: as §3
# [15] = system: MKL-1; test: as above; conditions: MCC and control cell lines, CellTiter-Glo viability, 72 h; series mostly up to 46 µM
# Summary of the method: as §3
# [16] = system: MKL-2; test: as above; conditions: MCC and control cell lines, CellTiter-Glo viability, 72 h; series mostly up to 46 µM
# Summary of the method: as §3
# [17] = system: PC26; test: qHTS profiling for inhibitors of Plasmodium falciparum proliferation (AID 504749); further: potency means the concentration at half of the fitted maximal effect; conditions: P. falciparum in erythrocytes, SYBR Green DNA, 72 h; series mostly up to 28.7 µM
# Summary of the method: as §1
# [18] = system: HACAT; test: qHTS assay to identify novel small-molecules to repurpose for Merkel cell carcinoma treatment (AID 1296009); conditions: MCC and control cell lines, CellTiter-Glo viability, 72 h; at 44.8 µM (top of the series) unless noted; further: potency means the concentration at half of the fitted maximal effect
# Summary of the method: as §3
# [19] = system: HEK293T; test: as above; conditions: MCC and control cell lines, CellTiter-Glo viability, 72 h; at 44.8 µM (top of the series) unless noted
# Summary of the method: as §3
# [20] = system: CRL-7250; test: as above; conditions: MCC and control cell lines, CellTiter-Glo viability, 72 h; at 44.8 µM (top of the series) unless noted
# Summary of the method: as §3
# Further: nearly all actives have a fitted effect of over 60% in size.
smiles,measurement,setting,value
COP(=S)(OC)Oc1ccc(SC)c(C)c1,Potency,[1],inactive
same,Potency,[2],inactive
same,Potency,[3],inactive
same,Potency,[4],inactive
same,Potency,[5],inactive
same,Potency,[6],inactive
same,Potency,[7],inactive
same,max response,[8],-0.812%
same,max response,[9],-0.0428%
same,max response,[10],-0.754%
same,max response,[11],-16.5%
same,max response,[12],-0.878%
same,outcome,[13],inactive
same,Potency,[14],inactive
same,Potency,[15],inactive
same,Potency,[16],inactive
O=C1OC(c2ccc(O)c(S(=O)(=O)O)c2)(c2ccc(O)c(S(=O)(=O)O)c2)c2c(Br)c(Br)c(Br)c(Br)c21,Potency,[1],inactive
same,Potency,[17],inactive
same,Potency,[2],inactive
same,Potency,[3],inactive
same,Potency,[4],inactive
same,Potency,[5],inactive
same,Potency,[6],inactive
same,Potency,[7],inactive
same,max response,[8],-1.01%
same,outcome,[10],inactive
same,max response,[11],10.3%
same,outcome,[12],inactive
same,outcome,[18],inactive
same,outcome,[19],inactive
same,outcome,[13],inactive
same,Potency,[15],inactive
same,Potency,[16],inactive
Cc1ncsc1CCCl,Potency,[1],inactive
same,Potency,[17],inactive
same,Potency,[2],inactive
same,Potency,[3],inactive
same,Potency,[4],inactive
same,Potency,[5],inactive
same,Potency,[6],inactive
same,Potency,[7],inactive
same,max response,[8],3.36%
same,max response,[9],-8.24%
same,max response,[10],-12.7%
same,max response,[11],6.67%
same,max response,[12],0.655%
same,outcome,[13],inactive
same,Potency,[15],inactive
same,Potency,[16],inactive
NC(=O)c1cc([N+](=O)[O-])cc([N+](=O)[O-])c1,Potency,[2],inactive
same,Potency,[3],inactive
same,Potency,[4],inactive
same,Potency,[5],inactive
same,Potency,[6],inactive
same,outcome,[8],inactive
same,max response,[10],3.87%
same,max response,[11],-1.64%
same,max response,[12],4.48%
same,outcome,[20],inactive
same,outcome,[13],inactive
same,Potency,[15],inactive
same,Potency,[16],inactive
C[C@]12CCC(=O)C=C1CC[C@@H]1[C@@H]2CC[C@]2(C)C(=O)CC[C@@H]12,Potency,[1],inactive
same,Potency,[17],inactive
same,Potency,[2],inactive
same,Potency,[3],inactive
same,Potency,[4],inactive
same,Potency,[5],inactive
same,Potency,[6],inactive
same,Potency,[7],inactive
same,max response,[8],-5.91%
same,max response,[10],-13.1%
same,max response,[11],-6.1%
same,max response,[12],-1.13%
same,outcome,[13],inactive
same,Potency,[14],inactive
same,Potency,[15],inactive
same,Potency,[16],inactive
CCN(CCO)CCn1c(Cc2ccccc2)nc2c1c(=O)n(C)c(=O)n2C,max response,[8],-2.16%
same,outcome,[10],inactive
same,max response,[11],-17.3%
same,max response,[12],-7.24%
same,outcome,[18],inactive
same,outcome,[13],inactive
same,Potency,[14],inactive
same,Potency,[15],inactive
same,Potency,[16],inactive
O=C1CN=C(c2ccccc2)c2cc([N+](=O)[O-])ccc2N1,Potency,[1],inactive
same,Potency,[17],inactive
same,Potency,[2],inactive
same,Potency,[3],inactive
same,Potency,[4],inactive
same,Potency,[5],inactive
same,Potency,[6],inactive
same,Potency,[7],inactive
same,outcome,[10],inactive
same,max response,[11],3.93%
same,max response,[12],-0.271%
same,outcome,[18],inactive
same,outcome,[13],inactive
same,Potency,[14],inactive
same,Potency,[15],inactive
same,Potency,[16],inactive
Nc1nc(N)nc(NC2CC2)n1,Potency,[1],inactive
same,Potency,[17],inactive
same,Potency,[2],inactive
same,Potency,[3],inactive
same,Potency,[4],inactive
same,Potency,[5],inactive
same,Potency,[6],inactive
same,Potency,[7],inactive
same,max response,[8],-14.4%
same,max response,[11],8.79%
same,max response,[12],-2.48%
same,outcome,[13],inactive
same,Potency,[14],inactive
same,Potency,[15],inactive
same,Potency,[16],inactive
COC1CC(=C(c2cccs2)c2cccs2)C[N+](C)(C)C1 (stereo not drawn),Potency,[2],inactive
same,Potency,[4],10 µM (active)
same,Potency,[6],14.1 µM (active)
same,max response,[8],-1.67%
same,max response,[10],2.01%
same,max response,[11],0.141%
same,max response,[12],0.648%
same,outcome,[13],inactive
same,Potency,[14],inactive
same,Potency,[15],21.1 µM (active)
same,Potency,[16],7.5 µM (active)
O=C1OC(CCN2CCCCC2)OC1(c1ccccc1)c1ccccc1 (stereo not drawn),max response,[8],-20%
same,max response,[10],4.71%
same,Potency,[14],inactive
same,Potency,[15],21.1 µM (active)
same,Potency,[16],6.68 µM (active)
COc1ccc2c(c1OC)C(=O)O[C@H]2[C@@H]1c2cc3c(cc2CCN1C)OCO3,Potency,[17],inactive
same,max response,[8],0.738%
same,max response,[10],-4.43%
same,max response,[11],3.84%
same,outcome,[13],inactive
same,Potency,[14],inactive
same,Potency,[15],inactive
same,Potency,[16],inactive
CNC(C)(C)Cc1ccccc1,Potency,[1],inactive
same,Potency,[17],inactive
same,Potency,[2],inactive
same,Potency,[3],inactive
same,Potency,[4],inactive
same,Potency,[5],inactive
same,Potency,[6],inactive
same,Potency,[7],inactive
same,max response,[8],-3%
same,outcome,[10],inactive
same,max response,[11],16.1%
same,max response,[12],2.82%
same,outcome,[18],inactive
same,outcome,[13],inactive
same,Potency,[15],inactive
same,Potency,[16],inactive
CC(=O)C1CCOC1=O (stereo not drawn),outcome,[8],inactive
same,outcome,[10],inactive
same,outcome,[12],inactive
same,outcome,[20],inactive
same,outcome,[18],inactive
same,outcome,[19],inactive
same,outcome,[13],inactive
same,Potency,[15],inactive
same,Potency,[16],inactive
CCN[C@H](C)Cc1cccc(C(F)(F)F)c1,max response,[8],-0.312%
same,outcome,[10],inactive
same,max response,[11],-19.7%
same,max response,[12],-0.0448%
same,outcome,[18],inactive [at 92 µM]
same,outcome,[13],inactive
same,Potency,[14],inactive
same,Potency,[15],inactive
same,Potency,[16],inactive
CCOP(=S)(OCC)Oc1ccc2c(C)c(Cl)c(=O)oc2c1,Potency,[1],inactive
same,Potency,[17],inactive
same,Potency,[2],inactive
same,Potency,[5],7.94 µM (active)
same,Potency,[7],6.75 µM (active)
same,max response,[8],-4.21%
same,max response,[10],0.247%
same,max response,[11],-7.69%
same,max response,[12],-7.51%
same,outcome,[13],inactive
same,Potency,[15],inactive
NC(=O)CS(=O)C(c1ccccc1)c1ccccc1 (stereo not drawn),Potency,[1],inactive
same,Potency,[17],inactive
same,Potency,[2],inactive
same,Potency,[3],inactive
same,Potency,[4],inactive
same,Potency,[5],inactive
same,Potency,[6],inactive
same,Potency,[7],inactive
same,max response,[8],1.08%
same,max response,[10],-6.49%
same,max response,[11],3.03%
same,max response,[12],-4.5%
same,outcome,[13],inactive
same,Potency,[14],inactive
same,Potency,[15],inactive
same,Potency,[16],inactive
